Experiment in all cases: DAPPL (digital affinity profiling via proximity ligation, sequencing); 10 mM Tris-HCl pH 7.5, 50 mM NaCl, 1 mM DTT, 4% glycerol, room temperature, 30 min; GST-TFs on glutathione beads, 16-mer random dsDNA library, 0.1% formaldehyde crosslink after washing; high values mean tight binding
The target in one experiment is T1, FEV (Homo sapiens, UniProt Q99581 1-238).
T1 sequence: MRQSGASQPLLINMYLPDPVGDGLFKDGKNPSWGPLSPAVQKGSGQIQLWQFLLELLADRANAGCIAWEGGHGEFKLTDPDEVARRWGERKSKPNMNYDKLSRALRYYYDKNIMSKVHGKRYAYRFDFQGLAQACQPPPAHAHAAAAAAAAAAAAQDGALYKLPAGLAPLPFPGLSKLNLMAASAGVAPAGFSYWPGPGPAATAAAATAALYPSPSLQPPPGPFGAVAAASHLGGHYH
To be noted: protein: recombinant; tags: N-terminal GST; dsDNA, one strand shown. A digest of the protocol:
(§1)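 Binding signal is each hexamer's read frequency for a factor divided by its frequency in the tag-only sample. The factors were GST-fused human transcription factors from yeast, captured on glutathione beads, DNA-barcoded and pooled with that sample. Pools were incubated with 200 nmole of a random double-stranded 16-mer DNA library in Tris/NaCl/DTT/glycerol buffer at room temperature for 30 min, then washed, crosslinked with 0.1% formaldehyde, proximity-ligated with BsaI/T4 ligase (1 h, 37 °C), PCR-amplified and sequenced on an Illumina NextSeq500.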

Another experiment concerns the target ETV5 (Homo sapiens, UniProt P41161 1-510). As to conditions: protein: recombinant; tags: N-terminal GST; dsDNA, one strand shown. A digest of the protocol: as §1
In a further experiment the target is HSF1 (Homo sapiens, UniProt Q00613 1-529). To be noted: protein: recombinant; tags: N-terminal GST; chain copies: 3; dsDNA, one strand shown. A digest of the protocol:
as §1

The target of a further experiment is T2, SPIC (Homo sapiens, UniProt Q8N5J4 1-248).
T2 sequence: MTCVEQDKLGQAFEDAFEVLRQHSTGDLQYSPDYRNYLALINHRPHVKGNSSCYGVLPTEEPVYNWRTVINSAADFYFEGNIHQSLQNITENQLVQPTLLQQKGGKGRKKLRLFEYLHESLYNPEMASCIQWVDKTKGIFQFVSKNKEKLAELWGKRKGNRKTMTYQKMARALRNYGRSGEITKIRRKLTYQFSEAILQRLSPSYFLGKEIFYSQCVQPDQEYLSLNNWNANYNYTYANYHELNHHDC
To be noted: protein: recombinant; tags: N-terminal GST; dsDNA, one strand shown. In a few lines: as §1

The target in another experiment is ELF4 (Homo sapiens, UniProt Q99607 1-663). To be noted: protein: recombinant; tags: N-terminal GST; dsDNA, one strand shown. In a few lines:
as §1

The target in another experiment is T3, ELK4 (Homo sapiens, UniProt P28324-2 1-405).
T3 sequence: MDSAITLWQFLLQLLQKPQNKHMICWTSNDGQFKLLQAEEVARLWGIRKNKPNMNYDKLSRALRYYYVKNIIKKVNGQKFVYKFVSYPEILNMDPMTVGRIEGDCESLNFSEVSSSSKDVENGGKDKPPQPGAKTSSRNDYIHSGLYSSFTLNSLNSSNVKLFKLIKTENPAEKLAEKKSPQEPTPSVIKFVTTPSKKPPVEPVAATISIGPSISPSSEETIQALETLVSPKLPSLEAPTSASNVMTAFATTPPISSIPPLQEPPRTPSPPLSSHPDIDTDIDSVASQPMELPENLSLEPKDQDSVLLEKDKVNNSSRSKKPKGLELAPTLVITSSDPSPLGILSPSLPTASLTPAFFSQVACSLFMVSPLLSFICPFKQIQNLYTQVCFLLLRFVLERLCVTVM
As to conditions: protein: recombinant; tags: N-terminal GST; dsDNA, one strand shown. In a few lines: as §1

The target of a further experiment is T4, ETV2 (Homo sapiens, UniProt O00321 1-342).
T4 sequence: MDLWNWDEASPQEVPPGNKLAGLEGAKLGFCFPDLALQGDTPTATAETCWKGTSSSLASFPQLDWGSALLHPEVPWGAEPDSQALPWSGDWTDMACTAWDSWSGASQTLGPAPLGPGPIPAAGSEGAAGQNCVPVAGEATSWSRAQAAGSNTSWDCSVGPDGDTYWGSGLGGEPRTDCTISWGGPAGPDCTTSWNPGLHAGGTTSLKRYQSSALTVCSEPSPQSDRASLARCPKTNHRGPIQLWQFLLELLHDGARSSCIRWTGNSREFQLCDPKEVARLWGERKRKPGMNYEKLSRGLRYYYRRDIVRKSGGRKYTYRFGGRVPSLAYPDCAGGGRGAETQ
As to conditions: protein: recombinant; tags: N-terminal GST; dsDNA, one strand shown. In a few lines: as §1

The target in another experiment is T5, ELF3 (Homo sapiens, UniProt P78545 1-371).
T5 sequence: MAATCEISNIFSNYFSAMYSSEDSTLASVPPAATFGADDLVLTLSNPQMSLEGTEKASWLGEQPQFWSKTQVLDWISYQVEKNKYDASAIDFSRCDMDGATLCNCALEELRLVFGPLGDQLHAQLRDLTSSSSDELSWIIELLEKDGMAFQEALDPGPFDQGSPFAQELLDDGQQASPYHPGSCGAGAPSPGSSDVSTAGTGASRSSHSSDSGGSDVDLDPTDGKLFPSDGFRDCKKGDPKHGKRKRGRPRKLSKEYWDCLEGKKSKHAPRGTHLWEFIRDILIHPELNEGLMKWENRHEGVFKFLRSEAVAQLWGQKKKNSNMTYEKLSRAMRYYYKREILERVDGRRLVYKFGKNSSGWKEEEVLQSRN
To be noted: protein: recombinant; tags: N-terminal GST; dsDNA, one strand shown. In a few lines:
as §1

A further experiment concerns the target CRX (Homo sapiens, UniProt O43186 1-299). As to conditions: protein: recombinant; tags: N-terminal GST; dsDNA, one strand shown. A digest of the protocol: as §1
Another experiment addresses ETV1 (Homo sapiens, UniProt P50549 1-477). To be noted: protein: recombinant; tags: N-terminal GST; dsDNA, one strand shown. In a few lines:
as §1

The next experiment concerns the target T6, ERF (Homo sapiens, UniProt P50548 1-548).
T6 sequence: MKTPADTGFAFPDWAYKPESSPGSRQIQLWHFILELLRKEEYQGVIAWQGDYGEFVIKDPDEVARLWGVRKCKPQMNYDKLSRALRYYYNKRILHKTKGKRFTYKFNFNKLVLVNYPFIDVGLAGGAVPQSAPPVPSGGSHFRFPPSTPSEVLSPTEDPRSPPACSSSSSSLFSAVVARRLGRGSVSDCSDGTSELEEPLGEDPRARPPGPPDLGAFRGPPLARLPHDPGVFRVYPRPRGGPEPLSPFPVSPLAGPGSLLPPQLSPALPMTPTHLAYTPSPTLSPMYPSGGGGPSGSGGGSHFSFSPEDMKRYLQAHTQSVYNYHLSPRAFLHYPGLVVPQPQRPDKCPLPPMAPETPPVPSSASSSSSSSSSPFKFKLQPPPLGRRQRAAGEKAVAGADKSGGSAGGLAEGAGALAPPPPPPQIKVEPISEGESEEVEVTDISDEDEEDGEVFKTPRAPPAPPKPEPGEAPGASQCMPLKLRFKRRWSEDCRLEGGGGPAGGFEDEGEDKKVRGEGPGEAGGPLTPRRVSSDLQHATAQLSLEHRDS
As to conditions: protein: recombinant; tags: N-terminal GST; dsDNA, one strand shown. In a few lines: as §1

The target in the next experiment is T7, ETV3L (Homo sapiens, UniProt Q6ZN32 1-361).
T7 sequence: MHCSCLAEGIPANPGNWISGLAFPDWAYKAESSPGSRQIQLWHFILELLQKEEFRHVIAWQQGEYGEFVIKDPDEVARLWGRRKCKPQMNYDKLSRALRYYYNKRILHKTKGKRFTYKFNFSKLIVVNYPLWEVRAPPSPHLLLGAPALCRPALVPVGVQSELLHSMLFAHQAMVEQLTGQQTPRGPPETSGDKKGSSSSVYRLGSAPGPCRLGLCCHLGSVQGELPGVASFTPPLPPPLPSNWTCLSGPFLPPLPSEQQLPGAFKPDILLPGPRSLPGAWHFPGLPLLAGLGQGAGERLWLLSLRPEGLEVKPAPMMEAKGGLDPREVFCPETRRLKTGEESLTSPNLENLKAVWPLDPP
To be noted: protein: recombinant; tags: N-terminal GST; dsDNA, one strand shown. A digest of the protocol:
as §1

In the next experiment the target is T8, ETS2 (Homo sapiens, UniProt P15036 1-469).
T8 sequence: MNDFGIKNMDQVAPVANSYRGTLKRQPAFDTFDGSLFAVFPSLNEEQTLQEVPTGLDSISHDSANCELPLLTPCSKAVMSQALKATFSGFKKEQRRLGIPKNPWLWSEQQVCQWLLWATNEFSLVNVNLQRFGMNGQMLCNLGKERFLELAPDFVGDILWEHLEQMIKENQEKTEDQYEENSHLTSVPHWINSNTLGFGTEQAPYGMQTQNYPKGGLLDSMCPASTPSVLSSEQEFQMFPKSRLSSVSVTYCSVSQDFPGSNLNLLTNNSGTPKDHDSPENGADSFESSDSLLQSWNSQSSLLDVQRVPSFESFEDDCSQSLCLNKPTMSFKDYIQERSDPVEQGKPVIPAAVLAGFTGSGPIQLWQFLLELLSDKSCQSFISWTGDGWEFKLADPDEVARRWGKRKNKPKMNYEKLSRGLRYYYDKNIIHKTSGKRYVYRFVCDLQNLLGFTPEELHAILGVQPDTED
To be noted: protein: recombinant; tags: N-terminal GST; dsDNA, one strand shown. In a few lines:
as §1

A further experiment deals with T9, SPDEF (Homo sapiens, UniProt O95238 1-335).
T9 sequence: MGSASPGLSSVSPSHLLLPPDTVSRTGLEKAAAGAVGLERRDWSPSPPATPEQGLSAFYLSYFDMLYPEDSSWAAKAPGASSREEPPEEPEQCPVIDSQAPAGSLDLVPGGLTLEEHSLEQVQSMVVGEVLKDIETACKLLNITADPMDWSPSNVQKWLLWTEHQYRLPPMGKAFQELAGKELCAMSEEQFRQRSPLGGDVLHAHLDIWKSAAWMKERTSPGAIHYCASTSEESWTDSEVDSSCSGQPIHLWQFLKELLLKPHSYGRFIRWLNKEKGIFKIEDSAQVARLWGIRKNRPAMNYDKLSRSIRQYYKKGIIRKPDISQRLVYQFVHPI
To be noted: protein: recombinant; tags: N-terminal GST; dsDNA, one strand shown. A digest of the protocol:
as §1

A further experiment addresses T10, ETV7 (Homo sapiens, UniProt Q9Y603 1-341).
T10 sequence: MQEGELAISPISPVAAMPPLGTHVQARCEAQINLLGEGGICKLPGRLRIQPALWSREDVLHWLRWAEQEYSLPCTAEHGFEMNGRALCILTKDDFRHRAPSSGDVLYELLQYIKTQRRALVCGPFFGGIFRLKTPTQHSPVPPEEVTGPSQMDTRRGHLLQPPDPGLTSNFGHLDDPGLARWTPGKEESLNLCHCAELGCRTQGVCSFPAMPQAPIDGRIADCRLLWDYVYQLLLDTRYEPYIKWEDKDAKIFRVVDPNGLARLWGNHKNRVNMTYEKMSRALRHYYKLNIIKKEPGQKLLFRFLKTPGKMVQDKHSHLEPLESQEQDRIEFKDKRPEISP
As to conditions: protein: recombinant; tags: N-terminal GST; dsDNA, one strand shown. A digest of the protocol: as §1

The target in a further experiment is T11, ELF5 (Homo sapiens, UniProt Q9UKW6-2 1-255).
T11 sequence: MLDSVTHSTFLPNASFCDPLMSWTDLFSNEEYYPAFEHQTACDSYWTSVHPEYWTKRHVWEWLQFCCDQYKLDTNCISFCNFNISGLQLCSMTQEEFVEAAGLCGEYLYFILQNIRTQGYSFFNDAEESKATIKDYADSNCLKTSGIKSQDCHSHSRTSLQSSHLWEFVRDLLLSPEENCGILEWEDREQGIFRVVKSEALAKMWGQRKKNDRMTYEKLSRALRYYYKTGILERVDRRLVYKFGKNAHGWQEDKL
As to conditions: protein: recombinant; tags: N-terminal GST; dsDNA, one strand shown. A digest of the protocol:
as §1

The target in another experiment is T12, ETV3 (Homo sapiens, UniProt P41162-2 1-143).
T12 sequence: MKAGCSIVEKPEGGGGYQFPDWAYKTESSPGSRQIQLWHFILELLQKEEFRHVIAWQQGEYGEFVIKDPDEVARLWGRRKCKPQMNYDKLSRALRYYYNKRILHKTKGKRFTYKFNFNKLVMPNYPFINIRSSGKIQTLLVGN
To be noted: protein: recombinant; tags: N-terminal GST; dsDNA, one strand shown. In a few lines:
as §1

The target in the next experiment is ETV6 (Homo sapiens, UniProt P41212 1-452). As to conditions: protein: recombinant; tags: N-terminal GST; dsDNA, one strand shown. A digest of the protocol: as §1
Sequence of ETV6 (P41212 whole entry): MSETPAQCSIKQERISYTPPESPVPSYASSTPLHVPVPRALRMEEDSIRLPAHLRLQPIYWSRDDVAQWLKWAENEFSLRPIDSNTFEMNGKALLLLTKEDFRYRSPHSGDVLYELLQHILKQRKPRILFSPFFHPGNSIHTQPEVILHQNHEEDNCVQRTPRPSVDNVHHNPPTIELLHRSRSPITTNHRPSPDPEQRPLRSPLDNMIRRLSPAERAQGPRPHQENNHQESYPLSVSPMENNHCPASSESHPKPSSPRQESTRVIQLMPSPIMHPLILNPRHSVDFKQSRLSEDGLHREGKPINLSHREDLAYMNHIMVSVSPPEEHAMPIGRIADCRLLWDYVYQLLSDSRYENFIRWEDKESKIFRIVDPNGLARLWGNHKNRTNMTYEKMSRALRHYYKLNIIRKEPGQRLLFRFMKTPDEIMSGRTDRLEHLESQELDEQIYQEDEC

Sequence of ETV5 (P41161 whole entry): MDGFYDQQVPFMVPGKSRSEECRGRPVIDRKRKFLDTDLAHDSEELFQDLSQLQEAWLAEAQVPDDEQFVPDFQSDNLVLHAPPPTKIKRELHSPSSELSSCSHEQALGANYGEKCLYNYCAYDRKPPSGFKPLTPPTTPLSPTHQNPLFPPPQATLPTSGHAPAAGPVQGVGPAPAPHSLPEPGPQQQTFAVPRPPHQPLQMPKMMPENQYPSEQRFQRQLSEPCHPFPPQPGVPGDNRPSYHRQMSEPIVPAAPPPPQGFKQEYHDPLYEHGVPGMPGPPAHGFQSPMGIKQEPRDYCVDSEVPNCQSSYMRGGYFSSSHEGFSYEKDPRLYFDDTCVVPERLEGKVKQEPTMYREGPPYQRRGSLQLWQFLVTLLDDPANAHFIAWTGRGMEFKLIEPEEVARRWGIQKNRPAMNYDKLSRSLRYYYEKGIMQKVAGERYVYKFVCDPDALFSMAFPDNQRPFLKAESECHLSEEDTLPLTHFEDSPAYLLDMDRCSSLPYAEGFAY
Sequence of ETV1 (P50549 whole entry): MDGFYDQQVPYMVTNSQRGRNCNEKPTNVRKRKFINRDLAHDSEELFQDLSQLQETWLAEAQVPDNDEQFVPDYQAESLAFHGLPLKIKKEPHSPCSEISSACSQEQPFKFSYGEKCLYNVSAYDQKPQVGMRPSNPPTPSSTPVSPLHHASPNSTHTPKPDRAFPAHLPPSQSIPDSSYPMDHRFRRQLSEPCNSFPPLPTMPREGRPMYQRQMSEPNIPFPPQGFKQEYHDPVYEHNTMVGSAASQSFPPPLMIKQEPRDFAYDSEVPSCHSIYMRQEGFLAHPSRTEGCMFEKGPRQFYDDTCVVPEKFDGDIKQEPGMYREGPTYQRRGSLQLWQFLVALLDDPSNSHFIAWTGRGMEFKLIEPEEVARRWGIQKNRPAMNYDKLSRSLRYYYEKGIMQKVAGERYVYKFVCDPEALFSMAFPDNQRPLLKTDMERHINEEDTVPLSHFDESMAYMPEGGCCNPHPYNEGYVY
Sequence of ELF4 (Q99607 whole entry): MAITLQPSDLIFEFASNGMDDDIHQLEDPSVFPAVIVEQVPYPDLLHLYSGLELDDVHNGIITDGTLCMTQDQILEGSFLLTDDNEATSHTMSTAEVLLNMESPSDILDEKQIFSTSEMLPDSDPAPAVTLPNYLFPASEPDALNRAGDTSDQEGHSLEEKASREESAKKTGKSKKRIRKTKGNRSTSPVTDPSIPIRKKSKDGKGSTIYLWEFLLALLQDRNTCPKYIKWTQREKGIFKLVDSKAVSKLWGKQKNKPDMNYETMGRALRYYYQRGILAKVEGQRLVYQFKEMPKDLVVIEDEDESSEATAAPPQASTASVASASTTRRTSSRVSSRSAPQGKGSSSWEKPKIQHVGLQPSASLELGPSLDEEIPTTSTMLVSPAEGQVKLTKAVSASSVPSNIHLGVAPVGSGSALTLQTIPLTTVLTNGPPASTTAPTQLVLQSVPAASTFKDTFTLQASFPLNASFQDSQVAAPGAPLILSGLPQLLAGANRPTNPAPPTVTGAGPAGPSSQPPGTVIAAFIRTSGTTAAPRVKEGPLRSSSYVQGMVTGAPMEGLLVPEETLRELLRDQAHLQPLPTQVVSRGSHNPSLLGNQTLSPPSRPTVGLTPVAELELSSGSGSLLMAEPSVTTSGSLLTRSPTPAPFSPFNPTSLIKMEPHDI
Sequence of CRX (O43186 whole entry): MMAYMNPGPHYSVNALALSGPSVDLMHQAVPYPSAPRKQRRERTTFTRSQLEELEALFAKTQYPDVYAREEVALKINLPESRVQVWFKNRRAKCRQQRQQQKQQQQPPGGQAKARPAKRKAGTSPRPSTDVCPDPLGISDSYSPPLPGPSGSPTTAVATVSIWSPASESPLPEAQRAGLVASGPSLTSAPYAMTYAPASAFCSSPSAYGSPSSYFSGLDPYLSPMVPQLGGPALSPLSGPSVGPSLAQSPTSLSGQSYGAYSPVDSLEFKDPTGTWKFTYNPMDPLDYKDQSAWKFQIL
Sequence of HSF1 (Q00613 whole entry): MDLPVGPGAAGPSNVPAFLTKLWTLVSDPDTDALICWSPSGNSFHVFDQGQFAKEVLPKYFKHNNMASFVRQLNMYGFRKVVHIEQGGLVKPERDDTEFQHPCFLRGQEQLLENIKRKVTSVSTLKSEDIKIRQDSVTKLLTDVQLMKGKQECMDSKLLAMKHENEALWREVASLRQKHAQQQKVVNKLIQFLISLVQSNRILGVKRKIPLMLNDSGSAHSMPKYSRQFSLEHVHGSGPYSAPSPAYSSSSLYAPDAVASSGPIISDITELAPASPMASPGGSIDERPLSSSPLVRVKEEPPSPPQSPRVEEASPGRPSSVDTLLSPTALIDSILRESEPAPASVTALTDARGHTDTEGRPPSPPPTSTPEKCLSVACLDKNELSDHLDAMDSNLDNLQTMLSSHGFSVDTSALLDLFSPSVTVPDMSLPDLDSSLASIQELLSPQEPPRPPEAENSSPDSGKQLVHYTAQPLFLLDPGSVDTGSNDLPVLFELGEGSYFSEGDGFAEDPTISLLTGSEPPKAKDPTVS

On to AAAACG, for which the binding signal was 1.18 fold enrichment (6-mer frequency, TF over GST control) with FEV; 1.29 fold enrichment (6-mer frequency, TF over GST control) with ETV5; 1.06 fold enrichment (6-mer frequency, TF over GST control) in the experiment with HSF1; 1.3 fold enrichment (6-mer frequency, TF over GST control) with SPIC; 1.22 fold enrichment (6-mer frequency, TF over GST control) with ELF4; 1.19 fold enrichment (6-mer frequency, TF over GST control) with ELK4. Besides, the binding signal in the experiment with ETV2 is 1.24 fold enrichment (6-mer frequency, TF over GST control); with ELF3, 1.16 fold enrichment (6-mer frequency, TF over GST control); in the experiment with CRX, 1.05 fold enrichment (6-mer frequency, TF over GST control); with ETV1 it was 1.21 fold enrichment (6-mer frequency, TF over GST control); in the experiment with ERF, 1.24 fold enrichment (6-mer frequency, TF over GST control); in the experiment with ETV3L, 1.19 fold enrichment (6-mer frequency, TF over GST control). In addition, the binding signal with ETS2 is 1.21 fold enrichment (6-mer frequency, TF over GST control); with SPDEF, 1.2 fold enrichment (6-mer frequency, TF over GST control); with ETV7, 1.14 fold enrichment (6-mer frequency, TF over GST control); with ELF5, 1.18 fold enrichment (6-mer frequency, TF over GST control); in the experiment with ETV3 it was 1.15 fold enrichment (6-mer frequency, TF over GST control); with ETV6, 1.25 fold enrichment (6-mer frequency, TF over GST control).

Source of the values: article PMC7862700, “An all-to-all approach to the identification of sequence-specific readers for epigenetic DNA modifications on cytosine”.
